NPR1 antag = Natriuretic polypeptide receptor (hNpr1) antagonism - Primary qHTS; HEK293 hNpr1 GloSensor cGMP, ANP-stimulated luminescence; Potency, µM (titrated, usually from 46.3 µM), for inactives: at the highest dose activity change, negative = inhibition, most hits filed as inhibitors; hit rate 1.6% among 76,000; Atrial natriuretic peptide receptor 1 (Homo sapiens), P16066; calls by dose curve; also: % is scaled to controls: 0 for no effect and ±100 for the full control effect; nearly all actives have a fitted effect of over 60% in size
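Compound pre-incubated 30 min at room temperature on GloSensor-loaded HEK293 cells stably carrying hNpr1 and the pGS-40F cGMP biosensor. Stimulation uses hNppA at 0.1 nM final; luminescence is taken at baseline and 20 min post-agonist.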
FLuc inh-1 = Firefly luciferase inhibition profiling of diverse chemical library using quantitative high-throughput screening; purified P. pyralis luciferase, luminescence, biochemical; Potency, µM (series often up to 115 µM), most hits filed as inhibitors; hit rate 2.5% among 76,000; also: % is scaled to controls: 0 for no effect and ±100 for the full control effect; nearly all actives have a fitted effect of over 65% in size
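Cell-free enzyme assay, 10nM P. pyralis luciferase, luciferin and ATP each at 10uM. Inhibition profiled over a 6-point titration, read as luminescence.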
NIH3T3 tox = Cytotoxic Profiling in NIH 3T3 Cell Line of Diverse Libraries Using Quantitative High-Throughput Screening | hit rate 4.3% among 94,000 | Potency, µM (doses to about 96.7 µM), without a hit: top-dose activity change, negative = cytotoxicity, actives largely listed as inhibitors | NIH 3T3 viability, CellTiter-Glo ATP luminescence, 48-72 h; also: % is scaled to controls: 0 for no effect and ±100 for the full control effect; nearly all actives have a fitted effect of over 55% in size
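Cytotoxicity was measured by CellTiter-Glo ATP luminescence after 48 or 72 h compound exposure at 37 °C. Mouse NIH 3T3 fibroblasts were seeded at 400 cells/well and dosed by 23 nL pin transfer.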
HEK293 tox = Cytotoxic Profiling in HEK 293 Cell Line of Diverse Libraries Using Quantitative High-Throughput Screening. AID 1345083, 2018. hit rate 6.6% among 94,000. HEK 293 viability, ATP luminescence (CellTiter-Glo), 48-72 h. Potency, µM (doses to about 115 µM), for inactives: at the top dose activity change, negative = cytotoxicity, hits mostly inhibitors; also: % is scaled to controls: 0 for no effect and ±100 for the full control effect; nearly all actives have a fitted effect of over 60% in size
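Pintool-delivered compounds were incubated with HEK 293 cells (250 cells/well) at 37 degree Celsius for 48 or 72 hr. ATP-dependent luminescence (CellTiter-Glo) then reported remaining viable cells.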
GPT2 inhibitor = Primary qHTS assay for inhibitors of Glutamate pyruvate transaminase 2 (GPT2). Recombinant GPT2, coupled pyruvate oxidase/HRP Amplex Red fluorescence. hit rate 0.25% among 100,000. Alanine aminotransferase 2 (Homo sapiens), Q8TD30. Potency, µM (series often up to 57.7 µM), without a hit: at the highest dose activity change, negative = inhibition, actives largely listed as inhibitors; also: % is scaled to controls: 0 for no effect and ±100 for the full control effect; nearly all actives have a fitted effect of over 60% in size
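Fluorescence read-out: pyruvate from GPT2 turnover coupled to pyruvate oxidase, HRP and Amplex Red (0.2mM ThPP, 0.2U/mL PO and HRP, 50uM Amplex final). Substrates 250uM a-KG, 2mM L-alanine; enzyme 10ng/uL; 30 min RT.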
FLuc SDR -ATP = Firefly luciferase (FLuc-C-HiBiT) SDR gain of signal screen - without ATP; shares compounds with FLuc inh-1; hit rate 7.8% among 1,300; Purified FLuc-C-HiBiT, Nano-Glo HiBiT luminescence, no ATP; Potency, µM (highest dose often 32.7 µM), inactives show at the top dose activation (signal gain), most hits filed as activators; also: nearly all actives have a fitted effect of over 55% in size
FLuc SDR ATP = Firefly luciferase (FLuc-C-HiBiT) SDR gain of signal screen - plus ATP | shares compounds with FLuc inh-1 | purified FLuc-C-HiBiT + ATP, HiBiT complementation luminescence | Potency, µM (top dose mostly 32.7 µM), for the others: at the highest dose activation (gain of signal), most hits filed as activators | hit rate 8.7% among 1,300;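 also: signal reports ligand binding via conformational change of the enzyme rather than luciferase catalysis; % of control where 0% means no effect; nearly all actives have a fitted effect of over 55% in size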
FLuc inh-2 = Firefly luciferase (FLuc-C-HiBiT) enzymatic inhibition screen - Functional assay; hit rate 42% among 1,300; purified FLuc-C-HiBiT enzyme, luciferin luminescence; shares compounds with FLuc inh-1; Potency, µM (doses to about 32.7 µM), for the others: top-dose activity change, negative = inhibition, most hits filed as inhibitors; AID 1963320, 2024; also: % is scaled to controls: 0 for no effect and ±100 for the full control effect; nearly all actives have a fitted effect of over 70% in size
* = called active by the depositor; i = inactive; u = inconclusive; x = no result given; [ ] = remark or other dose. The list is not random: actives were taken first. Their share in the collection is about 10%. Unless noted, calls follow the shape of the dose curve; as a rule, active = well fitted curve in the direction sought with a large enough effect; inconclusive = small, poorly fitted or top-dose-only effect, or another doubt; inactive = no such curve, though single readings can be large; an effect the other way counts as inactive or inconclusive. Potency is read from the fitted curve at half-maximal effect.

SMILES | NPR1 antag | FLuc inh-1 | NIH3T3 tox | HEK293 tox | GPT2 inhibitor | FLuc SDR -ATP | FLuc SDR ATP | FLuc inh-2
CN(Cc1cncs1)C1CCCc2ccccc21 (stereo unspecified) | 2%[70.6 µM] | i | u | u | i | x | x | x
Cc1cn2nc(C(=O)Nc3ccc4c(c3)OCCO4)cc2c(N(C)Cc2ccccc2)n1 | -1% | 10µM* | u | -24% | i | 24% | 20% | u
COc1ccc2nc(-c3ccc(N4CCN(C(=O)OC(C)(C)C)CC4)cc3)sc2c1 | x | x | x | x | x | 16% | 9% | u
O=C(O)c1ccc(-c2noc(-c3ccc(C(F)(F)F)cc3)n2)cc1 | x | x | x | x | x | u | 0.44µM* | 0.31µM*
Cc1ccccc1C(=O)N1CCN(c2cc(-c3cccs3)[nH]n2)CC1 | -4% | i | u | u | 3% | x | x | x
CC[C@H]1CN(C(=O)c2ccc(F)cc2)CC[C@H]1CC(=O)Nc1nccs1 | -14%[70.6 µM] | i | u | u | -6%[88.5 µM] | x | x | x
O=C(O)C1CN(Cc2ccc(-c3nc4cc(Cc5ccccc5F)ccc4s3)c(F)c2)C1 | x | x | x | x | -4%[11.5 µM] | 15%[5.62 µM] | 9%[5.62 µM] | 4%[5.62 µM]
Cc1cnc(CN(C)c2cc(C3CC(O)C3)nc(N)n2)[nH]1 (stereo unspecified) | 3% | i | -3% | 3% | 0% | x | x | x
Cc1c(-c2ccc(F)cc2)[nH]c2ccc(CNC(=O)CN3CCOC3=O)cc12 | -22% | 13µM* | u | u | i | 14% | 10% | u
Cc1ccc(OC2(C(=O)N(C)Cc3n[nH]c4c3CCCC4)CCNCC2)cc1 | -18% | i | u | u | 1% | x | x | x
O=C(Nc1cc(-c2nc3ccccc3s2)ccc1Cl)c1cc2ccccc2o1 | x | x | x | x | x | 15% | 11% | -1%
Cc1cccc(-n2ncc3c(N4CCCCCC4)ncnc32)c1 | x | x | x | x | x | 5µM* | u | 0.88µM*
COc1ccc(C2=NOC3(CCN([S+](=O)([O-])c4cccs4)C3)C2)cc1 (stereo unspecified) | u | 5.6µM* | u | u | i | 11% | 15% | -10%
CCCCCNC(=O)c1cc(-c2cccc(C(F)(F)F)c2)nc2c1cnn2C | x | x | i | i | x | x | x | x
CC(C)NC(=O)N1CCC2(CC1)CC(c1cccc(C(F)(F)F)c1)=NO2 | x | x | -11% | u | x | x | x | x
CCOCC1(C)COc2ccc(C(=O)Nc3ccc(Cl)cc3)cc2N1 (stereo unspecified) | 32µM* | 11µM* | 45µM* | 40µM* | -16%[88.5 µM] | 17%[49.3 µM] | 11%[49.3 µM] | u
c1ccc(Nc2cc3c(cn2)CN(Cc2ccsc2)CCN3)cc1 | -25%[70.6 µM] | 10µM* | 56µM* | u | u | 19%[49.3 µM] | 15%[49.3 µM] | 14µM*
COCCCNC(=O)c1cc(-c2cccnc2)nc2c1cnn2C | x | x | u | u | i | x | x | x
CC(=O)Nc1ccc(NC(=O)c2cc3c(n2C)CCN(Cc2ccccc2)C3)cc1 | 1% | i | -23% | -13% | -25% | x | x | x
Clc1cccc(-c2nc(-c3ccccn3)no2)c1 | x | x | x | x | x | 3.9µM* | u | 0.99µM*
COCCNC(=O)C1CC(=O)N(C2CN(S(=O)(=O)Cc3ccccc3)C2)C1 (stereo unspecified) | x | x | -20% | -3% | i | x | x | x
COc1ccc(-c2cnc3[nH]cc(CC(=O)Nc4cccc(F)c4)c3c2)cc1 | -30%[70.6 µM] | i | u | u | i | x | x | x
Cc1cc(CNC(=O)C2CCCCn3nnnc32)c2[nH]c(-c3ccccc3)c(C)c2c1 (stereo unspecified) | -11% | 8.9µM* | 35µM* | 25µM* | 0% | 18% | 14% | u
COc1c(C)cccc1C(=O)Nc1ccc(-c2nc3ccccc3s2)c(Cl)c1 | x | x | x | x | x | 8% | 6% | -16%
Cc1ccc2sc(-c3ccc(N)cc3)nc2c1 | x | x | x | x | x | 3.1µM* | u | 0.28µM*
SMILES | NPR1 antag | FLuc inh-1 | NIH3T3 tox | HEK293 tox | GPT2 inhibitor | FLuc SDR -ATP | FLuc SDR ATP | FLuc inh-2
Cc1cccc(OCC(=O)Nc2cccc(-c3nc4ccccc4s3)c2)c1 | x | x | x | x | x | 14% | 10% | u
Cc1noc(-c2cn(C3CCN(C(=O)c4ccc(F)c(Cl)c4)CC3)nn2)n1 | -1% | i | u | -14% | i | x | x | x
O=C(C1CCCC1)N1CCCC1c1nc(C2CCOCC2)no1 (stereo unspecified) | 23% | i | -15% | -10% | -8% | x | x | x
C=CCNC(=O)[C@@H]1Cc2cn(CC#CC)c3cccc(c23)[C@H](CC(C)C)N1 | 0%[70.6 µM] | i | u | u | -9%[88.5 µM] | x | x | x
CCc1noc(-c2nc(-c3ccccc3C)no2)n1 | 2% | 14µM* | -24% | u | i | 9% | 8% | -14%
COc1cc(Cl)ccc1-c1ccc(COc2ccc3c(cnn3CCC(=O)O)c2)cc1 | -1%[70.6 µM] | 50µM* | -17%[138 µM] | u | -5%[88.5 µM] | 9%[49.3 µM] | 7%[49.3 µM] | u
CCc1nncn1C1CCN(S(=O)(=O)c2cccc(OC)c2)CC1 | -12% | i | -19% | -2% | i | x | x | x
O=C(Nc1nc2c(F)cc(F)cc2s1)c1ccc2c(c1)OCCO2 | x | x | x | x | x | 17% | 15% | 1.8µM*
COc1ccccc1-c1ccc(CN2CCCCC2C(=O)NCc2ccc(C(F)(F)F)cc2)cc1 (stereo unspecified) | x | x | u | u | -8% | x | x | x
O=C(NCc1ccc(C(F)(F)F)cc1)C1CCN(Cc2ccccc2-c2cccnc2)CC1 | x | x | u | u | 5% | x | x | x
CCNC(=O)N[C@@H]1C=C[C@@H](c2c(C)nn(-c3ccc(C(C)C)cc3)c2C)C1 | 7.1µM* | 0.5µM* | 28µM* | 20µM* | 0%[88.5 µM] | u | u | 2.9µM*
COc1cccc(-c2nc3cc(NC(=O)c4ccc(F)c(C#N)c4)ccc3s2)c1 | x | x | x | x | x | 15% | 12% | -7%
CCC(=O)N1CCc2c(C(=O)NCc3ccncc3)cccc21 | 3% | i | 4% | 4% | 0% | x | x | x
